Results with a measured potency or affinity are listed apart. Results filed as inconclusive are left out.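 The calls were made as follows: active = falling signal with fitted half-maximal potency no higher than twice the top valid tested dose; inconclusive = poor fit quality, or flat fit spanning -70% to -30%; inactive = potency over limit, rising signal, or flat fit inside 30%.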
Assay: fungal growth arrest, C. neoformans – Alamar Blue, cherry-picks, dose response (AID 686998)
Conditions: Cryptococcus neoformans growth, 24 h; series mostly up to 35 µM; activity change, negative = inhibition: at the top concentration

Activity change, negative = inhibition, inactive:
Cc1ccc(N(CC(N)=O)S(=O)(=O)c2ccc(F)cc2)cc1 -24.4% [at 38 µM]
C/C=C/c1ccc2c(c1)O[C@H](CN(C)S(=O)(=O)c1ccccc1)[C@H](C)CN([C@@H](C)CO)S2(=O)=O -16.9%
C[C@H]1CCCCO[C@H](CN(C)C(=O)c2ccncc2)[C@@H](C)CN([C@@H](C)CO)C(=O)c2cc(NC(=O)Cc3ccccc3)ccc2O1 10.3%
CO[C@H](CN(C)Cc1ccc2c(c1)OCO2)[C@@H](C)CN(C(=O)c1ccccc1)[C@@H](C)CO -29.1%
C[C@H](CO)N1C[C@H](C)[C@H](CN(C)Cc2cccnc2)Oc2ncc(C#CC3(O)CCCC3)cc2C1=O -14.1%
O=C(C[C@H]1C=C[C@H](NC(=O)C2CCC2)[C@@H](CO)O1)NC1CCC1 -28.6%
Cc1noc(C)c1S(=O)(=O)Nc1ccc2c(c1)CC(=O)N([C@@H](C)CO)C[C@@H](C)[C@@H](CN(C)S(=O)(=O)c1cccs1)O2 7.45%
COc1ccccc1C(=O)Nc1ccc2c(c1)C(=O)N(C)C[C@@H](OC)[C@H](C)CN(C)[C@@H](C)CO2 28.1%
COc1ccccc1C(=O)N1C[C@H]2[C@@H](c3ccccc31)[C@@H](CO)N2C(=O)Cc1ccccc1 -28.8%
CC(=O)NC[C@H]1[C@@H](c2ccc(C3=CCCC3)cc2)[C@@H](CO)N1C(=O)NC(C)C -17.4%
COCC(=O)Nc1ccc2c(c1)OC[C@@H](C)N(C(=O)Cc1cccnc1)C[C@H](C)[C@@H](OC)CN(C)C2=O 4.16%
C[C@@H]1CN([C@H](C)CO)C(=O)c2c(c3ccccc3n2C)-c2ccccc2CO[C@H]1CN(C)S(=O)(=O)c1cccs1 39.2%
CNC(=O)C[C@@H]1CC[C@H]2[C@@H](COC[C@H](O)CN2C(=O)Nc2ccc3c(c2)OCO3)O1 -7.54%
COC(=O)N(C)C[C@H]1OCc2cn(nn2)CCCC(=O)N([C@@H](C)CO)C[C@@H]1C -32.7%
CC(=O)NNC(=O)CSc1nnc(-c2ccccc2)c(-c2ccccc2)n1 -26.9%
CNC[C@@H]1OCCCC[C@H](C)Oc2ccc(NC(=O)Nc3ccc(F)cc3)cc2C(=O)N([C@@H](C)CO)C[C@H]1C 28.9%
CNC[C@H]1Oc2ccc(NC(=O)Cc3cn(C)c4ccccc34)cc2CC(=O)N([C@@H](C)CO)C[C@H]1C 30.7%
CCNC(=O)COc1cccc(C(=O)NCc2ccccc2)c1 -36.6%
O=C1CCC(C(=O)Nc2ccccc2)N1 (stereo not given) -33.7%
COc1ccc(C#Cc2ccc3c(c2)O[C@H](CN(C)C(=O)Nc2cccc(OC)c2)[C@H](C)CN([C@@H](C)CO)S3(=O)=O)cc1 23.4%
C[C@@H]1CN([C@@H](C)CO)C(=O)c2cc(NC(=O)C3CCCCC3)ccc2O[C@@H](C)CCCCO[C@@H]1CN(C)C(=O)NC1CCCCC1 35.2%
C[C@@H]1CN([C@@H](C)CO)C(=O)CCCn2nncc2CO[C@H]1CN(C)Cc1cccc(C(F)(F)F)c1 5.64%
CCCC#Cc1ccc2c(c1)O[C@@H](CN(C)C)[C@@H](C)CN([C@@H](C)CO)S2(=O)=O -13%
CCC(=O)N1[C@@H]2c3cccc(=O)n3C[C@H]1[C@H](CO)[C@H]2C(=O)NCc1ccccc1 -27.4%
C[C@@H]1CCCCO[C@@H](CN(C)S(=O)(=O)c2ccc(F)cc2)[C@@H](C)CN([C@@H](C)CO)C(=O)c2cc(NS(=O)(=O)c3ccc(F)cc3)ccc2O1 -7.73%
C[C@@H]1CN([C@H](C)CO)C(=O)c2cc(-c3ccc(C#N)cc3)cnc2O[C@@H]1CN(C)C(=O)Nc1ccc(F)cc1 22.1%
COc1cccc(S(=O)(=O)N(C)C[C@H]2OCc3cnnn3CCCC(=O)N([C@H](C)CO)C[C@H]2C)c1 -25.8%
COc1ccccc1-c1ccc2c(c1)O[C@@H](CN(C)C(=O)c1cccnc1)[C@H](C)CN([C@@H](C)CO)S2(=O)=O -32.1%
CN1C(=O)c2cc(NS(=O)(=O)c3cccc(F)c3)ccc2OC[C@H]2O[C@H](CC(=O)O)CC[C@H]21 43%
COCCNC(=O)C[C@@H]1CC[C@@H]2[C@H](COC[C@@H](O)CN2S(=O)(=O)c2ccccc2C)O1 11.1%
COc1cccc(S(=O)(=O)N2C[C@@H](O)COC[C@@H]3O[C@H](CC(=O)N4CCN(C)CC4)CC[C@H]32)c1 -21.7%
Cc1cc(C)c(NC(=O)C(C)N2CCCCCC2)c(C)c1 (stereo not given) 5.61%
O=C(C[C@H]1C[C@H]2c3cc(NC(=O)C4CCC4)ccc3O[C@H]2[C@@H](CO)O1)NCc1cccc(F)c1 -15% [at 30 µM]
CC(C)NC(=O)N(C)C[C@H]1OCCCC[C@@H](C)Oc2ccc(NC(=O)c3ccccc3)cc2C(=O)N([C@@H](C)CO)C[C@@H]1C 17.4%
COc1ccc(CN(C)C[C@@H]2Oc3ccc(NC(=O)C4CC4)cc3C(=O)N([C@H](C)CO)C[C@H]2C)cc1 -23.1%
C[C@H]1CN([C@@H](C)CO)S(=O)(=O)c2ccc(Br)cc2O[C@@H]1CN(C)S(=O)(=O)c1ccccc1F -16.2%
C[C@H]1CN([C@@H](C)CO)C(=O)Cc2cc(NC(=O)CCCCCC(=O)Nc3ccccc3N)ccc2O[C@H]1CN(C)C(=O)Nc1ccccc1 -18.9%
C[C@H]1CN([C@@H](C)CO)C(=O)CCCn2nncc2CO[C@@H]1CN(C)Cc1cccc(C(F)(F)F)c1 -36.5%
C[C@H](CO)N1C[C@H](C)[C@H](CN(C)Cc2ccncc2)Oc2ccc(NC(=O)CCC(F)(F)F)cc2C1=O -11.4%
CC(=O)N1[C@H](CO)[C@H](c2ccc(-c3ccccc3)cc2)[C@H]1CNC(=O)C1CC1 -7.67%

Source: PubChem BioAssay
